# Compound activity (PubChem BioAssay)
# MazEF act: MazEF (E. coli) toxin RNase activation; P0AE70; FAM/BHQ RNA-DNA oligo cleavage fluorescence, 5 h; actives 0.32% (n = 350,000); activation, % at 20 µM; in the data active means activation above about 50%
# FadD28 binding: M. tuberculosis FadD28 bisubstrate binding inhibition; FadD28 bisubstrate probe binding, fluorescence polarization; inhibition, % at 12.5 µM; actives 0.22% (n = 360,000); in the data active means inhibition above about 8.5%, passing the limit was not always enough
# Rv3671c inh: inhibitors of M. tuberculosis serine protease Rv3671c. actives 0.048% (n = 320,000). AID 2606. P9WHR9. inhibition, % at 5.96 µM; in the data active means inhibition above about 38%;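 further: extracellular domain of Rv3671c used as enzyme; 0% = enzyme with DMSO and 100% = no enzyme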
# Target sequence (P9WHR9 whole entry, looked up, the tested form may be a part): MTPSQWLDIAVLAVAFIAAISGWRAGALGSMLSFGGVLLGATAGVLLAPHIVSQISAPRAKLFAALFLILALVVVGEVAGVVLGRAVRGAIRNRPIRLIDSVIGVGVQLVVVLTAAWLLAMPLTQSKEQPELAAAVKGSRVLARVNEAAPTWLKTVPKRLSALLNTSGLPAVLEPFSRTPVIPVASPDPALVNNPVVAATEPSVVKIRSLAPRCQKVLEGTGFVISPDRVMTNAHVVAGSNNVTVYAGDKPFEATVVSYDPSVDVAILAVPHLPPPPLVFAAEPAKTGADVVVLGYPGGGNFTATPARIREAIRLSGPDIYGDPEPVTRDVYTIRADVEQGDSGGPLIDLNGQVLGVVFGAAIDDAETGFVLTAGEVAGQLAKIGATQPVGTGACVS
# Vc quorum ag: inducers of Vibrio cholerae quorum light production without autoinducers | V. cholerae BH1578 lux reporter, luminescence, 6 h | activation, % at 18.7 µM | actives 0.16% (n = 350,000); in the data active means activation mostly above about 9.7%, no sharp cut-off
# Mtb bLac sens: beta-lactam sensitization of Mtb H37Rv; inhibition, % at 25 µM; M. tuberculosis H37Rv growth with meropenem, percent inhibition; AID 434955; actives 0.27% (n = 330,000); call rule not given here;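 further: growth measured after seven days incubation then overnight dye step; 0% = bacteria only wells and 100% = bacteria with antibiotic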
# UGM FP inh: inhibitors of M. tuberculosis UDP-galactopyranose mutase | P9WIQ1 | purified UGM, fluorescence polarization probe displacement | inhibition, % at 10 µM | actives 0.06% (n = 320,000) | AID 504406; in the data active means inhibition above about 10%, passing the limit was not always enough
# * hit, by the source's call; i = inactive; ? = inconclusive; · = no result shown. Compounds with a hit are over-represented: about 0.74% of the library has one in this group of screens.
SMILES,MazEF act,FadD28 binding,Rv3671c inh,Vc quorum ag,Mtb bLac sens,UGM FP inh
Nn1c(SCC(=O)NCC2CCCO2)nnc1-c1ccco1 (stereo not given),7.5,0.2,2.2,-0.3,-3.5,-0.7
CCOc1ccc(N=Nc2ccc(O)c3ncccc23)cc1,-2.0,-0.2,·,i,89.5,0.8
Cc1ccc2nc(N3C(=O)C(O)=C(C(=O)c4ccco4)C3c3cccs3)sc2c1 (stereo not given),109.8*,-14.6,-22.4,i,11.9,2.5
O=C(Nc1ccnn1C1CCN(Cc2ccc(O)c(Cl)c2)CC1)C1CCCC1,3.4,-0.4,-3.7,i,?,0.4
Cc1cccc(C2=NN(c3ccc(Br)cc3)[C@@H](C(=O)N3CCOC3=O)[C@@H]2c2ccc(Cl)cc2)c1,128.9*,-3.5,·,0.0,·,·
O=C(O)c1cc(-c2ccc(Cl)c(Cl)c2)n(-c2ccc(F)cc2)n1,-9.0,-1.8,-3.5,1.4,3.4,0.6
Cc1nnc(SCC(=O)NCc2cccs2)n1-c1ccccc1,1.7,-1.1,5.7,i,-3.6,-0.3
Cc1ccc(Nc2ccc3nonc3c2[N+](=O)[O-])cc1,3.0,-1.0,5.7,-0.2,5.7,-2.1
CN(c1ccccc1)c1ccc(/C=N/N2CCOCC2)cc1,-3.5,2.4,-1.4,1.1,3.0,0.3
CN(C)c1ccc(C2CC(=O)NC3=C2C(=O)CC(C)(C)C3)cc1 (stereo not given),-2.4,-3.9,-0.5,4.8,13.2,-1.7
Cc1noc(NS(=O)(=O)c2ccc(NC(=O)Nc3ccc(Cl)c(Cl)c3)cc2)c1C,1.0,31.2*,-31.4,-0.3,-6.8,5.0
CCOc1ccc(S(=O)(=O)NCC(=O)NC2CCCCC2)cc1,-2.1,-1.7,5.4,-0.5,-6.8,-2.3
CCCCn1c(NS(=O)(=O)c2ccccc2)c(C(=O)OCC)c2nc3ccccc3nc21,3.2,3.2,-101.7,i,-9.7,2.1
CCc1nnc(NC(=O)CN2C(=O)N(C)C3(CCCCC3)C2=O)s1,-5.7,0.1,-6.9,i,-11.2,-2.7
Cc1cc(C(F)(F)F)c2c(=O)[nH]c(=O)n(Cc3ccccc3)c2n1,0.6,-2.1,-0.5,·,-7.0,3.5
O=C(NC(=S)Nn1cnnc1)c1ccccc1Cl,5.0,0.0,4.7,i,1.8,13.2*
Cc1ccc(S(=O)(=O)c2cc3c(=O)n4cccc(C)c4nc3n(C3CCCCC3)c2=N)cc1,52.5*,-0.2,-6.6,-0.1,-8.0,-0.7
Cc1c(Cl)cccc1-c1ccc(/C=N/n2cnnc2)o1,-4.7,1.3,-3.1,27.3*,53.6,1.2
CCOC(=O)/C=c1/s/c(=C\c2c(OC)ccc3ccccc23)c(=O)n1CC(=O)NCC1CCCO1 (stereo not given),184.0*,1.2,·,·,·,·
N#C/C(=C\c1cn(-c2ccccc2)nc1-c1cc2ccccc2o1)c1nc2ccccc2[nH]1,741.4*,-3.5,0.7,-0.4,16.4,7.0
Cc1nc2ccc(C(=O)OCc3ccccc3Br)cc2nc1C,60.4*,-0.1,-16.0,i,96.7,0.4
COc1cc(C2NC(=O)NC(C)=C2C(C)=O)ccc1O (stereo not given),82.8*,-3.8,8.2,i,-4.7,-2.3
COC(OC)C1(CCc2ccccc2)NC(=O)NC1=O (stereo not given),2.4,-2.1,·,i,·,·
COc1cc(/C=C2\SC(c3ccc(C)cc3)=NC2=O)cc(OC)c1OC,101.6*,-2.0,4.5,7.1,6.3,-2.2
CC1CN(C(=O)c2cc3cc([N+](=O)[O-])ccc3s2)CC(C)O1 (stereo not given),160.9*,-2.5,9.5,-0.3,-5.3,4.6
O=c1[nH]c(=O)n(Cc2ccccc2)c2nc(-c3ccco3)cc(C(F)(F)F)c12,14.5,1.9,-2.9,26.8*,-6.7,3.5
Cc1cccnc1NC(=O)c1ccc(COc2ccccc2)o1,0.1,·,-4.3,i,-2.3,-0.3
COc1ccc2nc(C(F)(F)Cl)c(C#N)c(N)c2c1,0.3,-12.1,-2.5,i,-12.8,-3.3
CCN(C(=O)C(C)N1C(=O)/C(=C/c2ccco2)SC1=S)C1CCS(=O)(=O)C1 (stereo not given),-19.8,2.5,-14.0,-2.6,1.6,-0.6
CC(=O)Nc1cccc(C(=O)/C=C/c2ccc(/C=C/C(=O)c3cccc(NC(C)=O)c3)cc2)c1,·,·,-55.8,·,8.1,2.3
